Screening data (PubChem)
Compounds with a hit are over-represented: about 2.2% of the library has one in this group of screens.
Shn3 3UTR inh – inhibitors of Schnurri-3 3'UTR reporter in osteoblasts | Clone20 osteoblast Shn3 3'UTR firefly luciferase, 24 h | inhibition, % at 12.5 µM | hit rate 0.52% among 360,000 | AID 588674;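 active means mean inhibition of at least 75% with every replicate also reaching 75%; inconclusive means mean inhibition at least 75% but some replicate below; inactive means mean inhibition below 75%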;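 further: 0% = median of neutral control wells and 100% = pilot-screen positive control compound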
EWS-Fli block – EWS/Fli transcriptional activity inhibition | A673 NR0B1-luciferase reporter, viability-normalised | inhibition, % at 12.6 µM | hit rate 0.67% among 350,000 | AID 651661;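 active means mean inhibition of at least 50% after viability correction, with every replicate also passing that limit; inconclusive means mean reaches 50% but only one of two replicates passes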;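 further: firefly luciferase signal divided by Alamar Blue viability fluorescence both relative to DMSO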
TRPM1 prom inh – inhibitors of MITF-driven TRPM1 promoter in melanoma cells; SK-MEL-5 TRPM1 promoter luciferase, 24 h; inhibition, % at 12.5 µM; hit rate 0.83% among 330,000; AID 488899;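 active means mean inhibition across replicates of 60% or more, whatever share of single replicates reaches that level; inconclusive means some that reach 60%, reason not given; inactive means mean inhibition across replicates below 60%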
LGR2 antag – blocks bursicon-induced cAMP signaling via Drosophila LGR2. inhibition, % at 9.99 µM. AID 720647. HEK293 LGR2, CRE-luciferase, bursicon-stimulated, 4 h. hit rate 0.35% among 380,000;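 active means drop in luminescence signal, shown as inhibition above about 50% in the replicate tests, limit read from the data, passing the limit was not always enough; inconclusive means probably only some replicates passing the limit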;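 further: agonist challenge used bursicon conditioned medium at about half maximal strength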
PAX8 inh HTS – lowers PAX8-driven luciferase in RMG-I cells; RMG-I TPO-luciferase reporter, SteadyGlo, 24 h; hit rate 1.2% among 360,000; inhibition, % at 12.6 µM;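 active means mean replicate inhibition at least 60% with every replicate also reaching 60%; inconclusive means only one of the two criteria is met; inactive means mean below 60% and not all replicates reaching 60%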;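 further: luciferase light reporting Pax8 driven TPO promoter activity; plate controls were median of neutral control wells for no effect and mitoxantrone controls for full effect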
LMP1 NFkB inh – Epstein-Barr LMP1 NF-kappaB reporter inhibition; LMP1-induced NF-kappaB luciferase reporter cells, luminescence; AID 504558; hit rate 0.69% among 350,000; inhibition, % at 12.5 µM; in the data active means inhibition above about 41%; inconclusive means no clear call, values can overlap the other calls;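 further: 0% = neutral control wells and 100% = reference inhibitor control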
DNA binding – binds DNA displacing acridine orange | shares compounds with EWS-Fli block | salmon sperm DNA acridine orange fluorescence polarization | AC35, µM (titrated, usually from 68 µM), inactives show top-dose activity change, negative = DNA binding | hit rate 2% among 640 | AID 720586;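 active means fitted curve reaches a 35% signal fall AC35 below twice the sample's top valid tested dose, actives reach about 48 µM in these data; inactive means the rest, including activity in the rising direction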;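 further: lower polarization ratio signals compound binding to DNA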
* = called active by the depositor; ? = inconclusive; nt = no result given; ! = a repeat was not active; [ ] = remark or other dose.

SMILES	Shn3 3UTR inh	EWS-Fli block	TRPM1 prom inh	LGR2 antag	PAX8 inh HTS	LMP1 NFkB inh	others
Cc1c(CC(=O)NCCCC(=O)O)c(=O)oc2cc3c(cc12)CCC(C)(C)O3	19.2	66.1*	51.0	1.2	25.3	10.7	DNA binding=-12.7%
COc1ccc(/C=N/NC(=O)c2nc(-c3ccccc3)n(-c3ccccc3)n2)cc1	-6.4	10.3	-12.1	-13.4	28.9	1.3
Cc1ccc(-c2ccc([C@@H]3[C@@H](CO)N4C(=O)CN(C(=O)c5cccnc5)C[C@@H]34)cc2)cc1	nt	13.4	nt	-9.8	-3.3	nt
COCC(=O)N1C[C@H](C)[C@H](OC)CN(C)C(=O)c2ccc(NC(=O)c3ccc(OC)cc3)cc2OC[C@@H]1C	nt	4.7	nt	-9.0	-0.6	nt
Cc1cccc2sc(N(CCN(C)C)C(=O)/C=C/c3cccs3)nc12	11.9	nt	-12.3	14.7	22.2	-32.5
Nc1nc(N)c2c(ccc3nccc32)[nH]1	75.3	56.2*	29.5	0.4	15.6	0.6	DNA binding=-12.4%
CN1CCN(C(=O)C[C@@H]2CC[C@@H]3[C@H](COC[C@@H](O)CN3C(=O)C3CC3)O2)CC1	nt	-4.2	nt	-3.0	5.6	nt
O=C1Nc2cc(C(=O)NCCN3CCCCCC3)ccc2S/C1=C\c1ccccc1	15.9	59.6*	96.0*	-3.3	19.9	0.1	DNA binding=-1.3%
COc1cc(C(=O)NCCC(=O)NC2CCCc3ccccc32)cc(OC)c1OC (stereo unspecified)	-9.6	nt	1.7	10.0	-5.4	-8.8
Cc1ccc(S(=O)(=O)Nc2ccc3c(c2)C(=O)N([C@H](C)CO)C[C@H](C)[C@@H](CN(C)Cc2ccc(C(F)(F)F)cc2)OCCCC[C@H](C)O3)cc1	nt	68.9*	nt	20.9	97.4*	nt	DNA binding=-10.9%
CC(C)NC(=O)CN1C(=O)c2ccccc2S1(=O)=O	-26.3	20.2	-4.9	20.0	-8.5	8.1
CC(C)CC#Cc1cnc2c(c1)C(=O)N([C@@H](C)CO)C[C@H](C)[C@H](CN(C)Cc1ccc(C(=O)O)cc1)O2	nt	-1.8	nt	-3.2	nt	nt
C[C@@H]1CCCCO[C@H](CN(C)C(=O)Nc2ccc(C(F)(F)F)cc2)[C@@H](C)CN([C@H](C)CO)C(=O)c2cc(NS(=O)(=O)c3ccc(Cl)cc3)ccc2O1	nt	-1.2	nt	10.0	47.7	nt
C[C@H]1CN([C@@H](C)CO)C(=O)c2cc(NS(=O)(=O)c3ccc(Cl)cc3)ccc2O[C@@H]1CN(C)Cc1ccc(C(=O)Nc2ccccc2N)cc1	nt	33.9	nt	-2.3	nt	nt
CC(C)NC(=O)N1C[C@H]2[C@@H](c3ccccc31)[C@H](CO)N2C(=O)Nc1ccccc1	nt	-6.2	nt	-1.4	-0.7	nt
CCCCNC1=CC(=O)C(=O)c2ccccc21	15.8	54.4*	93.7*	11.1	?	3.2	DNA binding=1.7%
CO[C@H]1CN(C)C(=O)c2cc(NC(=O)NC(C)C)ccc2OC[C@H](C)N(Cc2ccc(-c3ccccn3)cc2)C[C@@H]1C	nt	51.5*	nt	47.2	nt	nt	DNA binding=11.6%
C[C@H](CO)N1C[C@H](C)[C@H](CN(C)C(=O)CN2CCOCC2)Oc2ncc(C3=CCCC3)cc2C1=O	nt	-55.2	nt	-14.8	-8.3	nt
CC(Oc1cccc(Cl)c1)C(=O)NCCCCc1ccccc1 (stereo unspecified)	-16.2	87.4*	10.3	-19.2	-3.5	0.6	DNA binding=1.0%
Cn1c2ccccc2c(=O)c2ccc(C#Cc3ccc(N)cc3)cc21	28.3	-52.6	-21.4	nt	-41.1	1.6
CC(C)c1ccc(OCc2cccc(C(=O)N/N=C/c3cccnc3)c2)cc1	19.9	80.5*	2.2	45.4	29.6	62.5*	DNA binding=-4.1%
COc1cc(C(=O)N2CCC(N3CCN(C)CC3)CC2)ccc1Nc1ncc2c(n1)N(C)c1ccccc1C(=O)N2C	nt	59.3*	nt	-24.1	-104.9	nt	DNA binding=-4.0%
COc1cccc(S(=O)(=O)N(C)C[C@H]2Oc3cc(C4=CCCCC4)ccc3S(=O)(=O)N([C@@H](C)CO)C[C@@H]2C)c1	nt	6.9	nt	11.7	52.2	nt
CCc1nc(N)nc(N)c1-c1ccc(Cl)c(N=[N+]=[N-])c1	81.0*!	66.8*!	30.8	2.6	15.7	0.8	DNA binding=-7.0%
COc1ccc(O)c(/C=N/NC(=S)Nc2cccc(S(=O)(=O)N(C)C)c2)c1	90.0*	nt	25.0	8.2	nt	9.2
SMILES	Shn3 3UTR inh	EWS-Fli block	TRPM1 prom inh	LGR2 antag	PAX8 inh HTS	LMP1 NFkB inh	others
C[C@@H]1CCCCO[C@H](CN(C)CC2CCCCC2)[C@H](C)CN([C@@H](C)CO)C(=O)c2cc(NC(=O)Nc3cccc4ccccc34)ccc2O1	nt	18.5	nt	-10.2	28.5	nt
C=CCn1c(O)c(N=Nc2ccccc2)c2ccccc21	13.6	55.2*	9.7	-2.3	-17.5	1.4	DNA binding=-2.8%
CC(=O)c1c(C)oc2ccc(N(C(C)=O)S(=O)(=O)c3ccc(Br)cc3)cc12	31.4	8.4	4.5	7.9	-3.0	10.8
O=C(O)c1ccc(N/N=C/c2c(F)cccc2Cl)cc1	14.7	74.6*	56.5	76.3*	81.9*	13.5	DNA binding=-5.2%
COc1ccc2nc(-c3ccc(F)cc3)sc2c1	-10.5	55.0*	21.0	91.8*	23.3	21.1	DNA binding=-3.6%
Cc1ccc(N2C(=O)c3cccc4c(N)ccc(c34)C2=O)c2cccnc12	-8.7	59.8*	nt	-1.2	?	-12.6	DNA binding=-6.2%
Cc1ccc(S(=O)(=O)Nc2ccc3c(c2)C(=O)N([C@H](C)CO)C[C@@H](C)[C@@H](CN(C)Cc2ccc(C(=O)Nc4ccccc4N)cc2)O3)cc1	nt	51.3*	nt	7.4	5.3	nt	DNA binding=-9.5%
CC(C)NC(=O)Nc1ccc2c(c1)C(=O)N([C@@H](C)CO)C[C@@H](C)[C@H](CN(C)Cc1ccc(C(F)(F)F)cc1)OCCCC[C@H](C)O2	nt	10.6	nt	-2.5	-7.9	nt
CCc1sc(N2[C@@H](C#N)[C@@H](c3ccccc3-c3ccc(F)cc3)[C@@H]2CO)nc1C	nt	3.5	nt	20.4	-13.9	nt
CCC1=Nc2cc(C(=O)NCCN3CCOCC3)ccc2Sc2ccccc21	-5.9	nt	3.9	10.7	28.5	-7.5
C[C@@H]1CN([C@@H](C)CO)C(=O)c2cc(NC(=O)Nc3ccc(C(F)(F)F)cc3)ccc2O[C@@H](C)CCCCO[C@H]1CN(C)Cc1ccc(C(=O)O)cc1	nt	-8.6	nt	21.8	-0.8	nt
COC(=O)C[C@@H]1CC[C@@H]2[C@H](COc3ccc(NC(=O)c4cccc(Cl)c4)cc3C(=O)N2C)O1	nt	68.7*	nt	26.0	-20.0	nt	DNA binding=-7.4%
CN(C)C(=O)c1cccc(-c2ccc(C3[C@@H]4CN(Cc5nccs5)C[C@H]3N4)cc2)c1 (stereo partly specified)	nt	58.6*!	nt	-11.1	-9.4	nt	DNA binding=-2.7%
COc1ccc(CN(C)C[C@H]2Oc3ccc(NC(=O)CCCCCC(=O)Nc4ccccc4N)cc3CC(=O)N([C@H](C)CO)C[C@H]2C)cc1	nt	55.9*	nt	-9.3	nt	nt	DNA binding=-4.1%[56 µM]
